Measurements taken from PubChem BioAssay (EPA / NIEHS).
Results filed as inconclusive are left out. Active and inactive are the calls of the source. How the source made its calls: active means hit-call score of the fitted dose curve at least 0.9, where 1 is the maximum; inconclusive means response in the unintended direction; inactive means score below 0.9.

Target: Retinoic acid receptor RXR-alpha (Homo sapiens) (UniProt P19793)
Assay: OT_NURR1_NURR1RXRa_0480: Odyssey Thera (OT) 8-hour HEK293T Protein Complementation Assay for Nurr1/retinoid X receptor (RXR) (AID 2283385)
How it was run: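 HEK293T cells expressing Nurr1 and RXRα fused to reporter fragments (protein-fragment complementation); fluorescence measured 8 h after dosing. Gain of signal fitted relative to DMSO.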

Sequence of Retinoic acid receptor RXR-alpha (Homo sapiens) (P19793 whole entry, looked up): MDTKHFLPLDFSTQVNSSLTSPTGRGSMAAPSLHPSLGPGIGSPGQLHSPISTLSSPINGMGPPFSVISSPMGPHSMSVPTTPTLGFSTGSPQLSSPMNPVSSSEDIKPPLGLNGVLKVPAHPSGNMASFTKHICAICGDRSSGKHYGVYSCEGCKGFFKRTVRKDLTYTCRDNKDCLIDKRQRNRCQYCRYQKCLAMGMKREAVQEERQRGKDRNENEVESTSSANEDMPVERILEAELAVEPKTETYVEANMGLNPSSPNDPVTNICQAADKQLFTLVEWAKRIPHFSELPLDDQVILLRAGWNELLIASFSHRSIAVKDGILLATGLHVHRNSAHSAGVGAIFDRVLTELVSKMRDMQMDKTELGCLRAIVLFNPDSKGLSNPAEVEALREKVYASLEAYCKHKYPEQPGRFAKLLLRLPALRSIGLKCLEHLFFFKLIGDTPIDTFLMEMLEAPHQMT

outcome, inactive:
CCCCC(CC)COC(=O)c1ccc(O)cc1 (stereo not drawn), C#CC(C)(O)CC(C)C (stereo not drawn), CCCCC(CC)COC(C)=O (stereo not drawn), Clc1ccc(C(c2ccccc2Cl)C(Cl)Cl)cc1 (stereo not drawn), COc1ccccc1N=Nc1c(S(=O)(=O)O)cc2cc(S(=O)(=O)O)cc(NC(C)=O)c2c1O, CCCCCCC(C)(C)S, CCCCCCCC(=O)OCC(O)CO (stereo not drawn), O=P(O)(O)O, CN1C(=O)c2ccccc2C1=O, CC(C)Nc1nc(N)nc(Cl)n1, C=C(C)[C@@H]1CC=C(C)C(=O)C1, CCCCCC(C)=O, ON=C1CCCCC1, OC[C@H]1O[C@@H]2O[C@H]3[C@H](O)[C@@H](O)[C@@H](O[C@H]4[C@H](O)[C@@H](O)[C@@H](O[C@H]5[C@H](O)[C@@H](O)[C@@H](O[C@H]6[C@H](O)[C@@H](O)[C@@H](O[C@H]7[C@H](O)[C@@H](O)[C@@H](O[C@H]8[C@H](O)[C@@H](O)[C@@H](O[C@H]9[C@H](O)[C@@H](O)[C@@H](O[C@H]1[C@H](O)[C@H]2O)O[C@@H]9CO)O[C@@H]8CO)O[C@@H]7CO)O[C@@H]6CO)O[C@@H]5CO)O[C@@H]4CO)O[C@@H]3CO, C=C[Si]1(C)O[Si](C)(C=C)O[Si](C)(C=C)O[Si](C)(C=C)O1 (stereo not drawn), O=Cc1ccccc1S(=O)(=O)O, CN1CCOCC1, COC(=O)c1ccc(C)cc1C1=NC(C)(C(C)C)C(=O)N1 (stereo not drawn) (tested in a mixture with another compound)
